# This excerpt belongs to a sample that is enriched for hits.
# Tg IFNy HTS: blocks Toxoplasma gondii growth in the presence of IFN-gamma; Toxoplasma gondii growth in IFN-gamma-treated host cells; active compounds read low; activity change, negative = inhibition, % (concentration not given with the values); actives 3.8% (n = 69,000); AID 1259416; in the data active = activity change below about -70%, passing the limit was not always enough;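 note: host cells are HeLa cells infected with Toxoplasma gondii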
# An asterisk follows results filed as active; i = inactive.
SMILES,Tg IFNy HTS
Cc1cc(-n2cccn2)ccc1CN1CCOC(c2ccc(F)cc2)C1 (stereo unspecified),-61.5
COc1ccc(-c2cccc(-c3noc(C)n3)c2)c(OC)c1OC,-74.9*
CCOc1ccc(S(=O)(=O)n2cc(F)c(=O)[nH]c2=O)cc1,-84.6*
CCc1c(C)nn(CC(=O)NC(C)c2ccc(O)c(F)c2)c1C (stereo unspecified),1.9
C#C[C@]1(OC(C)=O)CC[C@H]2[C@@H]3CCC4=C[C@@H](OC(C)=O)CC[C@@H]4[C@H]3CC[C@@]21C,-33.8
O=S(=O)(c1ccc(F)cc1F)n1nccc1-c1ccc(-c2ccc(F)cc2F)o1,-110.8*
Cc1ccc2nc(-c3ccccn3)cc(C(=O)Nc3n[nH]c4nc(C)ccc34)c2c1,-98.6*
CCCNC(=O)c1cn(-c2nc(CNc3cccnc3)c3ccccn23)cn1,18.9
O=C(Cn1ncc2c(N3CCCCCC3)ncnc21)NCc1ccc(C(F)(F)F)cc1,-81.9*
Cc1ccc(C)c(OCCN(C)Cc2cc3ccccc3n(C)c2=O)c1,83.4
COc1ccc(NC(=O)c2nnn(Cc3nc(-c4ccccc4)oc3C)c2C)c(OC)c1,86.3
c1ccc(-c2csc3ncnc(NCc4ccccn4)c23)cc1,-74.3*
C=CC(=O)Nc1cccc(Oc2nc(Nc3ccc(N4CCN(C)CC4)cc3)ncc2Cl)c1,-57.1
Cc1cc(C)n(Cc2nc(-c3ccc(NC(=O)c4cc(F)ccc4F)cc3)oc2C)n1,-81.0*
COc1cccc(CNC(=O)c2cc3c(s2)CCN3C(=O)c2ccc(F)cc2)c1,-86.9*
COc1cccc(S(=O)(=O)N2CCCCN3[C@H](C2)[C@@H](c2ccc(C#CCC(C)C)cc2)[C@@H]3CO)c1,-33.4
Cc1nsc(NC(=O)N2CCC(n3c(=O)[nH]c4ccccc43)CC2)n1,7.3
O=C(Cn1ncc2c(N3CCCCCC3)ncnc21)NCc1ccc(Br)cc1,-92.7*
CCOC(=O)CC1CCCCN1Cc1cc(=O)n2cc(Cl)ccc2n1 (stereo unspecified),-4.6
Cc1cnn(Cc2nc(-c3ccc(NC(=O)c4ccc(F)cc4Cl)cc3)oc2C)c1,-45.1
CCc1ccc(C(=O)Nc2ccc(-c3nc(Cn4nc(C)cc4C)c(C)o3)cc2)cc1,-61.5
Cc1ccc(S(=O)(=O)N2CSC[C@@H]2C(=O)NCCc2csc(-c3ccccc3)n2)c(C)c1,-53.0
CCOCC1c2c(cnn2C)CCN1C(=O)CCc1ccccc1C (stereo unspecified),165.1
COc1ccc(CN(C)C[C@@H]2OCCCC[C@@H](C)Oc3ccc(NC(=O)C4CCCCC4)cc3C(=O)N([C@@H](C)CO)C[C@H]2C)cc1,-3.2
C[C@@H]1CCCCO[C@H](CN(C)C(=O)Nc2ccc(C(F)(F)F)cc2)[C@H](C)CN([C@H](C)CO)C(=O)c2cc(NS(=O)(=O)c3cn(C)cn3)ccc2O1,-82.6*
SMILES,Tg IFNy HTS
CCS(=O)(=O)N1CCC2(CC1)OC(=O)C(C)=C2C(=O)NCc1ccc(F)cc1,10.4
COc1cccc(S(=O)(=O)N2CCCCN3[C@@H](CO)[C@@H](c4ccc(C#CCC(C)C)cc4)[C@@H]3C2)c1,-63.5
COc1ccc(OC)c(C2CCN(S(=O)(=O)c3ccc4[nH]c(=O)ccc4c3)C2)c1 (stereo unspecified),-33.9
CC1CCN(C(=O)c2nc(-c3ccc(Cl)cc3)n3c2CCCCC3)CC1,21.8
COc1ccc(-c2nc(Nc3cc(C)cc(C)c3)c3ccccc3n2)cc1,-35.7
Cc1ccc(-c2cc(-c3ccccc3)nc(-n3nc(C)cc3C)n2)cc1,-103.5*
Cc1c(C(=O)Nc2ccc(N3CCC(N4CCOCC4)CC3)c(C#N)c2)cnn1-c1ccc(Cl)cc1,-83.9*
CCCNC(=O)N1CCC2(CC1)c1cccn1-c1ccc(C)cc1N2CC,-15.6
CN(C)c1ncnc2c1CCN(C(=O)N1CCOCC1)CC2,43.3
NC(=O)c1cc2c(s1)-c1cc(Cl)ccc1SC2,-79.0*
N#Cc1ccc(C(=O)N2CCC3C2CC(=O)N3Cc2ccncc2)cc1 (stereo unspecified),-2.7
COc1ccc(-c2nc(C)c(CCNC(=O)c3cccs3)s2)cc1,i
COCC(=O)Nc1cccc(-c2ccc3c(c2)OCO3)c1,37.8
CCOc1ccc(CNC(=O)Cn2ncc3c(N4CCCC4)ncnc32)cc1OCC,-4.2
CC(C)NC(=O)CN1C[C@H](C(=O)N(C)C)[C@]2(COc3ccccc3C(=O)N2)C1,-14.1
Cc1oc(-c2ccc(NC(=O)/C=C/c3ccccc3)cc2)nc1Cn1cccn1,-86.9*
O=C(Nc1ccc(-c2nc(-c3ccccc3)co2)cc1)c1cccs1,2.8
CCCC(=O)Nc1ccc2c(c1)CCC(=O)N2CCC,58.9
Clc1ccc(CSc2cccs2)cc1,10.8
Cc1noc(C)c1NC(=O)Nc1ccc2c(c1)C(=O)N([C@@H](C)CO)C[C@H](C)[C@H](CN(C)S(=O)(=O)c1cccs1)OCCCC[C@@H](C)O2,328.3
Cn1cnnc1Sc1c([N+](=O)[O-])ncn1C,-45.6
Cc1nccn1CCC(=O)NC(Cc1ccccc1)c1ccc2c(c1)OCCO2 (stereo unspecified),43.8
Cc1ccc(NC(=O)CN2CCC3(CC2)N=C(c2ccc(C(C)(C)C)cc2)C(=O)N3)cc1C,-76.2*
Cc1ccc(Nc2nc(C(=O)NC(C)C)nc3ccccc23)cc1,-78.8*
COc1ccc2cc(C3CN(S(=O)(=O)c4cn(C)c(C)n4)CCO3)ccc2c1 (stereo unspecified),-6.7
SMILES,Tg IFNy HTS
CC(C)CN1C(=O)CCc2cc(NS(=O)(=O)c3ccc(F)cc3F)ccc21,-4.2
CCS(=O)(=O)N1CCc2nc(-c3cccc(F)c3)nc(NC3CC3)c2C1,-34.8
CN(C)C(=O)Cc1ccc(S(=O)(=O)N2CCC(Oc3cnccn3)CC2)cc1,-3.0
O=S(=O)(c1ccc(F)cc1)N1CCCCN2[C@@H](CO)[C@H](c3ccc(-c4cncnc4)cc3)[C@@H]2C1,2.6
O=C(c1cc2c(s1)CCCC2)N1CCc2[nH]cnc2C12CCCCC2,178.5
Cc1ccc(Oc2ncccc2CNC(=O)c2cc3ccccc3[nH]2)cn1,28.6
CC(NC(=O)Cc1ccccn1)c1cnn(-c2ccccc2F)c1 (stereo unspecified),5.7
O=CNC1CCCc2c1[nH]c1ccc(Cl)cc21 (stereo unspecified),-81.1*
O=S(=O)(Cc1ccccc1)N1CC2CN(Cc3cccc(Cl)c3)CC2C1 (stereo unspecified),-21.0
CCOC(=O)Cc1c(C)nc2nc[nH]n2c1=O,7.4
Cc1csc(SCC(=O)N2CCc3c(cc(-c4cccc(Cl)c4)c(=O)n3CC3CC3)C2)n1,-29.9
CCN(C/C=C/c1ccccc1)C(=O)c1ccc(C#CC(C)(C)O)cc1,69.0
CNC(=O)C1(Cc2cccc(-c3ccncc3)c2)CN(C(=O)c2ccccc2)CCO1 (stereo unspecified),5.3
O=C(NCc1ccccc1)N1CCC2(CC1)Nc1ccccc1-n1cccc12,351.9
COc1ccc(C(=O)N2CCc3c([nH]c4ccccc34)C2c2ccc(C)cc2)cc1 (stereo unspecified),i
Cc1cc2cccc(C(=O)N3CCN4CCN(C)C(=O)C4C3)c2o1 (stereo unspecified),118.2
CCc1ccc(CNC(=O)c2nc(Nc3ccc(C)cc3)c3ccccc3n2)cc1,-54.6
CCOc1ccccc1C(=O)Nc1ccc(-c2nc(Cn3cc(C)cn3)c(C)o2)cc1,-45.3
CO[C@@H]1CCN(C(=O)c2cnoc2)[C@H]2CN(Cc3cccnc3)C[C@@H]12,9.0
CC(C)N1CCCn2nnc(COCCN3CCCC3)c2C1,2.3
NC(=O)N1CCn2cc(CNC(=O)C3CCC3)nc2C1,-3.5

# From PubChem BioAssay
